Assay outcomes from PubChem.
Compounds with a hit are over-represented: about 4.9% of the library has one in this group of screens.
dFosB act – activators of mouse delta FosB homodimer; purified delta FosB, TAMRA-CDK5 oligo fluorescence polarization; percent of positive-control signal above neutral wells; activation, % at 25 µM; 340,000 compounds, 0.99% hits;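 active means mean activation above about 17%, with every replicate also reaching it, limit read from the data, passing the limit was not always enough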
Target sequence (P13346 whole entry, looked up): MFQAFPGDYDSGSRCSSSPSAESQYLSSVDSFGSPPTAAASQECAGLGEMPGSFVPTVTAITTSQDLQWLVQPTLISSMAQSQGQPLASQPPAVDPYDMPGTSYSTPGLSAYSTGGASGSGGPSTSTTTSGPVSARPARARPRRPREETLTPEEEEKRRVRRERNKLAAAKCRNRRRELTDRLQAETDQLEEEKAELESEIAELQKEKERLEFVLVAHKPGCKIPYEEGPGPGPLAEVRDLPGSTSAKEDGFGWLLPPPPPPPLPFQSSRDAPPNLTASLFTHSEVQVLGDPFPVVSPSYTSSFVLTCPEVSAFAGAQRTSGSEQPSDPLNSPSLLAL
Platelet DG rel – modulates dense granule release in human platelets; human platelet-rich plasma, SFLLRN dense granule ATP release, luminescence; inhibition, %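 (compounds screened at 7.5 µM in platelet-rich plasma)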; 300,000 compounds, 0.22% hits; AID 1663;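 active means mean replicate score, as percent of positive control, at or above 50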
MPTP inh – blocks calcium-induced mitochondrial swelling; isolated mouse mitochondria, Ca2+ swelling absorbance, 30 min; inhibition, % at 10 µM; 360,000 compounds, 1.4% hits; AID 602449;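 active means inhibition of 50% or more, scaled per plate between neutral and stimulator controls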;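 further: 0% = DMSO wells given calcium and 100% = 1 mM EGTA wells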
HSP90 inh – blocks HSP90-mediated luciferase refolding in reticulocyte lysate; Rabbit reticulocyte lysate, luciferase refolding luminescence, 3 h; inhibition, % at 5.6 µM; 290,000 compounds, 0.91% hits; AID 1789;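 active means inhibition above the screen-wide mean plus 3 SD, computed separately per campaign, cut at about 16% in these data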;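 further: 0% = DMSO wells and 100% = 60 µM geldanamycin wells; inhibitors lower the luminescence because luciferase stays unfolded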
HSF1 inhib – HSF1 inhibition; NIH3T3-HGL HSE-luciferase, MG132-induced, luminescence 8 h; hits give low values; activity change, negative = inhibition, % at 7.5 µM (by protocol); 300,000 compounds, 0.77% hits; AID 2098;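 active means more than half of replicate wells show activity change below -50%, luminescence cut by over half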;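 further: luciferase reports HSF-1 transcriptional activity via heat shock element; 0% = median of DMSO wells and -100% = zero luminescence signal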
HSF1 activator – increases HSF-1 driven luciferase reporter signal; 300,000 compounds, 1.7% hits; activation, % at 9 µM; NIH3T3-HGL HSF-1 luciferase reporter, MG132, 8 h; 100% = twice DMSO control signal; AID 504408;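 active means mean replicate activation of at least 50% with a set share of replicates each reaching 50%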;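 further: 0% = median of the neutral control wells and 100% = twice that signal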
Rh123 counter – Rhodamine 123 counter-screen of mitochondrial pore hits; AID 624504; 5,000 compounds, 78% hits; isolated mitochondria, membrane potential, Rhodamine 123 fluorescence; shares compounds with MPTP inh; inhibition, % at 10 µM; in the data active means inhibition above about 22%;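 further: 0% = DMSO vehicle and 100% = positive control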
MPTP swell DR – dose response confirmation of mitochondrial permeability transition pore inhibitors | shares compounds with MPTP inh | 780 compounds, 58% hits | isolated mitochondria swelling, absorbance | IC50, µM; in the data active means IC50 below about 20 µM
MPTP cs DR – MPTP inhibitor counter-screen activity, dose response; shares compounds with MPTP inh; isolated mitochondria counterscreen, fluorescence read-out; IC50, µM; 780 compounds, 49% hits; AID 651564; in the data active means IC50 below about 80 µM
An asterisk follows results filed as active; i = inactive; ? = inconclusive; . = no result given.

SMILES	dFosB act	Platelet DG rel	MPTP inh	HSP90 inh	HSF1 inhib	HSF1 activator	Rh123 counter	others
O=C(c1ccccc1)c1cnc(Nc2ccc(Cl)c(Cl)c2)s1	-0.4	6.0	62.4*	-1.3	6.5	9.2	44.1*
CS(=O)(=O)Nc1ccccc1C(=O)Nc1cc(Cl)cc(Cl)c1	2.2	-4.7	97.3*	4.2	3.1	0.9	83.0*
CC(=O)c1c(C)oc2c1cc(O)c1ccccc12	4.1	-1.4	7.3	1.3	5.5	-8.1	.
O=C(NCc1ccccn1)Nc1ccc(Cl)c(Cl)c1	-0.1	0.6	51.1*	-0.7	9.4	1.2	85.5*
O=C(Cc1ccc(Cl)cc1)Nc1ccncc1	-1.6	1.8	57.6*	0.5	-4.5	-0.3	15.5	MPTP swell DR=i;MPTP cs DR=41.3*
Cc1cc(C)c(NC(=S)NC(NC(=O)c2ccccc2)C(Cl)(Cl)Cl)c(C)c1 (stereo unspecified)	-1.5	-7.3	76.5*	-3.7	3.2	12.3	83.6*
Cc1[nH]n(-c2ccc(Cl)cc2)c(=O)c1/C=N/c1nnc(-c2ccccc2)s1	-4.1	-15.6	103.7*	-2.6	5.2	24.6	43.4*
COc1cc(-c2nc(-c3ccccc3)c(-c3ccc(F)cc3)[nH]2)cc2c1OCO2	0.9	-13.5	88.8*	-0.1	-10.8	-3.8	62.8*
O=[N+]([O-])c1cc(-c2n[nH]c(-c3ccccc3)n2)cc([N+](=O)[O-])c1	-6.6	-5.4	71.9*	-1.3	4.0	-9.6	8.8	MPTP swell DR=19.8*;MPTP cs DR=<2.5*
Cc1ccc2nc(-c3ccc(NS(=O)(=O)c4ccc(F)c(F)c4)cc3)sc2c1	-14.4	-1.5	59.5*	-3.4	6.7	22.0	71.3*
O=C(NCCCN1CCc2ccccc2C1)Nc1ccc(Br)cc1	-12.6	0.6	93.4*	-0.2	8.0	12.4	103.2*
COc1ccc(Cn2nnnc2C(c2ccc(C)cc2)N2CCN(C3CCCC3)CC2)cc1 (stereo unspecified)	1.2	8.4	77.1*	2.1	-4.1	-3.4	-9.9	MPTP swell DR=>100;MPTP cs DR=>80
CCC(=O)Nc1nc(C)c(-c2csc(Nc3ccc(C(=O)O)cc3)n2)s1	-8.8	2.7	-1.1	-6.0	-5.7	1.4	.
CCc1ccc(C(=O)Nc2cc(S(=O)(=O)N3CCOCC3)ccc2N2CCOCC2)cc1	-12.2	.	-0.2	.	.	.	.
CCCOc1ccc(C(=O)Nc2ccc(N3CCN(C(=O)c4ccco4)CC3)cc2)cc1	-3.2	6.4	-0.3	-2.9	6.4	-3.6	.
Cc1ccc(NC(=S)NNc2ccc(C(=O)O)cc2[N+](=O)[O-])cc1C	-7.6	-11.5	53.7*	.	-4.5	8.0	64.3*
CC(C)CCOc1ccc(C2CC(=O)N(C)C2=O)cc1 (stereo unspecified)	-3.1	7.5	0.0	0.7	2.2	11.2	.
O=C1NC[C@H](CC2CCCCC2)N(CCC23CC4CC(CC(C4)C2)C3)C1=O	.	.	-1.4	.	.	.	.
O=C(Nc1ccc2ccccc2c1)OC1CCS(=O)(=O)C1 (stereo unspecified)	.	.	-0.5	.	.	.	.
COc1cc(CC(NC(C)=O)C(=O)NC2CCN(c3c(Cc4ccccc4)c(C)nc4ncnn34)CC2)cc(OC)c1 (stereo unspecified)	-8.8	0.5	-0.4	-2.0	-6.0	0.6	.
CCN(C(=O)CSc1ccc2ccccc2n1)C1CCCCC1	-7.8	.	-1.1	.	.	.	.
O=C(NCCCCCCNC(=O)c1ccc(Br)s1)c1ccc(Br)s1	9.4	0.3	53.8*	-4.4	36.4	38.1	36.2*
Cc1c(C(=O)N/N=C/c2cccc(O)c2)nnn1-c1nonc1N	-1.3	-7.1	-2.6	4.2	0.3	-3.4	.
CCCc1c(C(=O)N/N=C/c2ccncc2)nnn1-c1nonc1N	-3.5	3.7	-1.6	2.1	-0.3	-2.2	.
O=C(Nc1ccccc1N1CCCC1)C1CCN(S(=O)(=O)c2ccccc2C(F)(F)F)CC1	-8.8	8.3	2.5	.	5.6	23.0	.
SMILES	dFosB act	Platelet DG rel	MPTP inh	HSP90 inh	HSF1 inhib	HSF1 activator	Rh123 counter	others
CCC1=[N+](CC(=O)c2ccc(C)cc2)CCn2c(C)ccc21	-4.3	-1.8	0.9	1.8	4.9	26.9	.
O=C(N/N=C/c1cn(-c2ccccc2)nc1-c1cccs1)c1ccncc1	-14.8	-2.7	2.1	2.3	9.8	26.5	.
CC(C)N1CCN(C(=O)c2ccc(OC3CCN(CCc4ccccc4)CC3)cc2)CC1	-4.9	-8.1	-0.3	0.5	4.2	-0.5	.
Cc1ccc(NC(=S)NCc2ccccc2)cc1[N+](=O)[O-]	1.1	0.6	98.6*	-7.6	-0.5	32.5	91.2*
CSc1nc2ccc(NS(=O)(=O)c3ccc(Cl)s3)cc2s1	-6.2	-1.5	86.8*	-0.3	-5.4	5.6	76.6*
COc1ccc(CNC(=O)N2CCN(c3ccc(F)cc3)CC2)cc1	-4.5	4.0	0.2	5.6	-2.0	-10.7	.
C/C(=N\OCc1ccc(C#N)cc1)c1ccccc1	-7.3	9.3	1.0	1.6	41.1	?	.
CCN(CC)S(=O)(=O)c1cccc(NC(=O)COC(=O)c2[nH]c(C)c(C(C)=O)c2C)c1	.	.	85.7*	.	.	.	88.2*
Cc1ccc(C(=O)Nc2cccc3ccccc23)cc1	-2.0	-4.0	-1.9	-1.9	20.5	27.1	.
CSc1ccccc1OCc1cc(C(=O)N(C)CC2COCCO2)no1 (stereo unspecified)	-5.9	-3.4	-0.2	2.4	3.5	7.5	.
O=C(Nc1cccnc1)Nc1cc(Cl)cc(Cl)c1	-13.7	1.7	89.4*	-3.5	-10.9	-6.4	98.2*
CC(NCCCSc1ccccc1)C(O)c1ccc(O)cc1 (stereo unspecified)	.	.	0.5	.	.	.	.
Cc1cccnc1N(C(=O)Nc1cccc(Cl)c1)C1=NCC(C)(C)S1	-1.5	0.1	52.3*	3.0	6.3	-7.5	74.7*
CC1(C)CC(=O)C=C(c2cn[nH]n2)C1	.	.	-0.3	.	.	.	.
COCCCn1c(SCC(=O)OC2CCCCC2)nnc1-c1ccco1	-2.2	-1.1	0.4	-2.9	-0.1	3.5	.
O=C(CSc1ccc(Cl)cc1)Nc1cccc(-c2nnc(-c3ccco3)o2)c1	-3.1	-28.1	69.9*	1.6	32.1	27.7	59.0*
COc1ccc(C(C)(NC(C)=O)c2nc(-c3cc(F)cc(F)c3)cs2)cc1 (stereo unspecified)	.	.	-0.5	.	.	.	.
COc1ccc(C(=O)Nc2ccc(Cl)c(S(=O)(=O)Nc3ccccc3OC)c2)cc1	-6.4	-4.8	54.9*	-0.9	13.2	21.2	70.0*
CC(C)c1c(O)ccc2c1CC[C@H]1C(C)(C)CCC[C@]21C	-10.9	.	98.3*	.	.	.	11.0	MPTP swell DR=i;MPTP cs DR=16.5*
CCCc1n(CC)c2ccccc2[n+]1CC(O)COC1CCCCC1 (stereo unspecified)	3.8	-0.2	2.9	4.0	-6.3	1.9	.
COc1ccc(C)cc1S(=O)(=O)NCCN1CCOCC1	-4.3	-4.2	1.7	-1.0	-13.2	-11.1	.
O=S(=O)(NNc1ncc(C(F)(F)F)cc1Cl)c1ccccc1	-1.0	.	0.2	.	.	.	.
